# Results: the supplement of paper PMC8728848
# Shown is part of a subset that was picked to be rich in the strongest signals.
# B1: Siglec-F (Mus musculus), Q920G3 (protein)
# chain: MRWAWLLPLLWAGCLATDGYSLSVTGSVTVQEGLCVFVACQVQYPNSKGPVFGYWFREGANIFSGSPVATNDPQRSVLKEAQGRFYLMGKENSHNCSLDIRDAQKIDTGTYFFRLDGSVKYSFQKSMLSVLVIALTEVPNIQVTSTLVSGNSTKLLCSVPWACEQGTPPIFSWMSSALTSLGHRTTLSSELNLTPRPQDNGTNLTCQVNLPGTGVTVERTQQLSVIYAPQKMTIRVSWGDDTGTKVLQSGASLQIQEGESLSLVCMADSNPPAVLSWERPTQKPFQLSTPAELQLPRAELEDQGKYICQAQNSQGAQTASVSLSIRSLLQLLGPSCSFEGQGLHCSCSSRAWPAPSLRWRLGEGVLEGNSSNGSFTVKSSSAGQWANSSLILSMEFSSNHRLSCEAWSDNRVQRATILLVSGPKVSQAGKSETSRGTVLGAIWGAGLMALLAVCLCLIFFTVKVLRKKSALKVAATKGNHLAKNPASTINSASITSSNIALGYPIQGHLNEPGSQTQKEQPPLATVPDTQKDEPELHYASLSFQGPMPPKPQNTEAMKSVYTEIKIHKC
# Experiments:
# Test in all cases: glycan array binding signal (z-score within array); higher = stronger binding
# Conditions in all cases: glycan notation: IUPAC condensed, linker removed
# [1] = biological target: Fuc(a1-2)Gal(b1-3)[Fuc(a1-4)]GlcNAc
# Outline: (§1)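 Glycan array data came from 3228 arrays in the Consortium for Functional Glycomics database, and only arrays with an available protein sequence were kept. Glycan names were put into IUPAC-condensed notation, and columns mapping to the same glycan were averaged. The binding signal is a within-array Z-score, averaged across arrays of one protein sequence run at different concentrations or buffers and across linkers. A negative Z-score can be read as non-binding.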
# [2] = biological target: Fuc(a1-2)Gal(b1-3)[Fuc(a1-4)]GlcNAc(b1-2)Man(a1-3)[Fuc(a1-2)Gal(b1-3)[Fuc(a1-4)]GlcNAc(b1-2)Man(a1-6)]Man(b1-4)GlcNAc(b1-4)GlcNAc
# Outline: as §1
# [3] = biological target: Fuc(a1-2)Gal(b1-3)[Fuc(a1-4)]GlcNAc(b1-3)[Fuc(a1-3)[Gal(b1-4)]GlcNAc(b1-6)]Gal(b1-4)Glc
# Outline: as §1
# Fuc(a1-2)Gal6S(b1-4)Glc = biological target: Fuc(a1-2)Gal6S(b1-4)Glc
# Outline: as §1
# [4] = biological target: Fuc(a1-2)[Gal(a1-3)]Gal(b1-3)GlcNAc
# Outline: as §1
# [5] = biological target: Fuc(a1-2)[GalNAc(a1-3)]Gal(b1-3)GalNAc(a1-3)[Fuc(a1-2)]Gal(b1-4)GlcNAc
# Outline: as §1
# [6] = biological target: Fuc(a1-2)[GalNAc(a1-3)]Gal(b1-3)GlcNAc(b1-3)GalNAc
# Outline: as §1
# [7] = biological target: Fuc(a1-2)[GalNAc(a1-3)]Gal(b1-3)GlcNAc(b1-6)GalNAc
# Outline: as §1
# [8] = biological target: Fuc(a1-2)[GalNAc(a1-3)]Gal(b1-4)GlcNAc(b1-2)Man(a1-3)[Fuc(a1-2)[GalNAc(a1-3)]Gal(b1-4)GlcNAc(b1-2)Man(a1-6)]Man(b1-4)GlcNAc(b1-4)GlcNAc
# Outline: as §1
# [9] = biological target: Fuc(a1-3)[Gal(b1-4)]GlcNAc
# Outline: as §1
# [10] = biological target: Fuc(a1-3)[Gal(b1-4)]GlcNAc(b1-3)Gal(b1-4)[Fuc(a1-3)]GlcNAc(b1-3)Gal(b1-4)[Fuc(a1-3)]GlcNAc
# Outline: as §1
# [11] = biological target: Fuc(a1-3)[Gal(b1-4)]GlcNAc(b1-4)Gal(b1-4)[Fuc(a1-3)]GlcNAc(b1-4)Gal(b1-4)[Fuc(a1-3)]GlcNAc
# Outline: as §1
# [12] = biological target: Fuc(a1-3)[Gal3S(b1-4)]Glc
# Outline: as §1
# [13] = biological target: Gal(a1-3)Gal(b1-4)GlcNAc(b1-6)GalNAc
# Outline: as §1
# [14] = biological target: Gal(a1-3)Gal(b1-4)[Fuc(a1-3)]GlcNAc
# Outline: as §1
# [15] = biological target: Gal(a1-4)Gal(b1-3)GlcNAc(b1-2)Man(a1-3)[Gal(a1-4)Gal(b1-3)GlcNAc(b1-2)Man(a1-6)]Man(b1-4)GlcNAc(b1-4)GlcNAc
# Outline: as §1
# [16] = biological target: Gal(b1-3)GalNAc(b1-4)[Neu5Ac(a2-3)]Gal(b1-4)Glc
# Outline: as §1
# [17] = biological target: Gal(b1-3)[Neu5Ac(a2-6)]GlcNAc(b1-6)Gal(b1-4)Glc
# Outline: as §1
# [18] = biological target: Gal(b1-4)GlcNAc(b1-2)Man(a1-3)[Gal(b1-4)GlcNAc(b1-2)Man(a1-6)][Gal(b1-4)GlcNAc(b1-4)]Man(b1-4)GlcNAc(b1-4)[Fuc(a1-6)]GlcNAc
# Outline: as §1
# [19] = biological target: Gal(b1-4)GlcNAc(b1-2)Man(a1-3)[Man(a1-6)]Man(b1-4)GlcNAc(b1-4)GlcNAc
# Outline: as §1
# [20] = biological target: Gal(b1-4)GlcNAc(b1-2)Man(a1-6)[GlcNAc(b1-2)Man(a1-3)]Man(b1-4)GlcNAc(b1-4)GlcNAc
# Outline: as §1
# [21] = biological target: Gal(b1-4)GlcNAc(b1-2)[Gal(b1-4)GlcNAc(b1-4)]Man(a1-3)[Gal(b1-4)GlcNAc(b1-2)[Gal(b1-4)GlcNAc(b1-6)]Man(a1-6)]Man(b1-4)GlcNAc(b1-4)GlcNAc
# Outline: as §1
# [22] = biological target: Gal(b1-4)GlcNAc(b1-3)Gal(b1-4)GlcNAc
# Outline: as §1
# Gal(b1-4)GlcNAc6P = biological target: Gal(b1-4)GlcNAc6P
# Outline: as §1
# Gal3S(b1-3)GlcNAc = biological target: Gal3S(b1-3)GlcNAc
# Outline: as §1
# [23] = biological target: Gal3S(b1-4)[Fuc(a1-3)]Glc6S
# Outline: as §1
# Gal3S6S(b1-4)GlcNAc6S = biological target: Gal3S6S(b1-4)GlcNAc6S
# Outline: as §1
binder,measurement,setting,value
B1,glycan array binding signal (z-score),[1],-0.132
same,glycan array binding signal (z-score),[2],-0.079
same,glycan array binding signal (z-score),[3],-0.122
same,glycan array binding signal (z-score),Fuc(a1-2)Gal6S(b1-4)Glc,-0.123
same,glycan array binding signal (z-score),[4],-0.115
same,glycan array binding signal (z-score),[5],-0.104
same,glycan array binding signal (z-score),[6],-0.094
same,glycan array binding signal (z-score),[7],-0.114
same,glycan array binding signal (z-score),[8],-0.049
same,glycan array binding signal (z-score),[9],-0.117
same,glycan array binding signal (z-score),[10],-0.115
same,glycan array binding signal (z-score),[11],-0.121
same,glycan array binding signal (z-score),[12],-0.146
same,glycan array binding signal (z-score),[13],-0.146
same,glycan array binding signal (z-score),[14],-0.123
same,glycan array binding signal (z-score),[15],0.083
same,glycan array binding signal (z-score),[16],-0.109
same,glycan array binding signal (z-score),[17],-0.091
same,glycan array binding signal (z-score),[18],-0.095
same,glycan array binding signal (z-score),[19],0.022
same,glycan array binding signal (z-score),[20],-0.13
same,glycan array binding signal (z-score),[21],-0.127
same,glycan array binding signal (z-score),[22],-0.096
same,glycan array binding signal (z-score),Gal(b1-4)GlcNAc6P,-0.111
same,glycan array binding signal (z-score),Gal3S(b1-3)GlcNAc,-0.108
same,glycan array binding signal (z-score),[23],0.156
same,glycan array binding signal (z-score),Gal3S6S(b1-4)GlcNAc6S,-0.104
